LASV entry inh: blocks Lassa virus binding to or entry into cells; Lassa virus pseudotype entry inhibition, cell reporter; Potency, µM (titrated, usually from 37.9 µM), actives largely listed as inhibitors; actives 1.2% (n = 300,000); AID 540256; calls by dose curve; tested in HEK293 cells; further: nearly all actives have a fitted effect of over 50% in size
FMDV antiviral: foot and mouth disease virus antiviral activity | Potency, µM (series often up to 57.9 µM), usual class: inhibitors | FMDV antiviral cell-based qHTS | actives 1.2% (n = 410,000); calls by dose curve; tested in HEK293T cells; further: read-out not given here; nearly all actives have a fitted effect of over 45% in size
HCV inh: HCV inhibition; Potency, µM (top dose mostly 41.8 µM), most hits filed as inhibitors; AID 651820; Huh7.5.1 HCVcc-Cre infection, luciferase reporter, 44 h; actives 3.4% (n = 340,000)
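Compounds are dispensed onto cells plated 4 h earlier at 1,000 per well, with HCVcc-Cre virus (about 0.5 moi) added next. Following 44 h of culture, luminescent signal is measured for 15 sec after 15 min with substrate at room temperature.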
MARV entry inh: inhibitors of Marburg virus binding or cell entry. actives 1.8% (n = 300,000). AID 540276. Marburg virus pseudotyped entry inhibition, cell reporter. Potency, µM (doses to about 37.8 µM), most hits filed as inhibitors; calls by dose curve; tested in HEK293 cells
HCMV antiviral: inhibitors of human cytomegalovirus | actives 4.5% (n = 410,000) | HFF cells, HCMV-luciferase reporter, 72 h; stronger effect = lower value | activity change, negative = inhibition, % at 57.5 µM; in the data active means activity change below about -60%; inconclusive means no clear call, values can overlap the other calls; inactive means above about -39%
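After 16 h attachment at 37C, HFF cells received test compound and HCMV-luciferase (1 PFU/cell); reporter luminescence read 72 h later, data normalized against buffer-only and known inhibitor Salinomycin.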
HCV confirm: confirmation of hepatitis C virus inhibitors; actives 78% (n = 640); AID 720575; shares compounds with HCV inh; HCVcc-Cre infectious virus cell assay, luciferase, inhibition; Potency, µM (series often up to 41.8 µM), hits mostly inhibitors; further: nearly all actives have a fitted effect of over 80% in size
HCV cytotox: toxic to HCV host cells, flagging false HCV inhibitors. shares compounds with HCV inh. HCV host cell line cytotoxicity counterscreen. Potency, µM (titrated, usually from 41.8 µM), hits mostly inhibitors. actives 22% (n = 640). AID 720576;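 further: 44 h compound exposure; nearly all actives have a fitted effect of over 55% in size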
Each line names hits and unclear results; the compound was inactive in the other large screens (follow-up assays come after a bar, where shown); ! = repeats disagree. The list is not random: actives were taken first. Their share in the collection is about 7.9%. Unless noted, the call rests on the fitted dose curve; in most records, active means well fitted curve in the direction sought with a large enough effect; inconclusive means small, poorly fitted or top-dose-only effect, or another doubt; inactive means no such curve, though single readings can be large; an effect the other way counts as inactive or inconclusive.

Cc1cc(CSc2ccc(Cl)cc2)ccc1N	HCV inh 3.98µM | HCV confirm 6.28µM | HCV cytotox inactive
Cc1ccc(/C=C/C(=O)Nc2ccc(Cl)cc2Cl)cc1	LASV entry inh inconclusive (no result: HCV inh, MARV entry inh)
COc1cccc(NC(=O)Nc2ccc(Cc3ccncc3)cc2)c1	HCV inh inconclusive, MARV entry inh inconclusive, HCMV antiviral inconclusive | HCV confirm inconclusive | HCV cytotox inactive
O=C(CCc1nc(-c2ccc(Cl)cc2)no1)NC1CCCCC1	none
CCCc1cc2c(=O)c(-c3ccc4c(c3)OCCO4)c(C)oc2cc1OS(C)(=O)=O	FMDV antiviral inconclusive, HCV inh 2.24µM, HCMV antiviral inconclusive | HCV confirm 11.2µM | HCV cytotox inactive
Cc1ccc2c(c1)c1c3n2CC(=C2C(=O)OC(C)(C)OC2=O)NC3CCC1 (stereo not drawn)	HCV inh 5.01µM (no result: FMDV antiviral) | HCV confirm 28µM | HCV cytotox inactive
CC1(c2ccc(OCC#N)cc2)C=C(c2ccc(OCC#N)cc2)n2nc(C(F)(F)F)nc2N1 (stereo not drawn)	LASV entry inh inconclusive, FMDV antiviral inconclusive, HCV inh 8.91µM, MARV entry inh inconclusive, HCMV antiviral -69.1 | HCV confirm 22.3µM | HCV cytotox inactive
CCN(CC)S(=O)(=O)c1cccc(C(=O)Nc2cccnc2)c1	none
Cc1sc(NC(=O)Cc2ccc3c(c2)OCO3)nc1-c1ccc2c(c1)CCN2C(=O)c1cccc(F)c1	FMDV antiviral inconclusive, HCV inh 3.98µM, MARV entry inh inconclusive, HCMV antiviral inconclusive | HCV confirm 3.53µM | HCV cytotox inconclusive
NS(=O)(=O)c1ccc(CCNCC(=O)NC2CC2)cc1	none
CCOC(=O)c1c(CN2CCN(CCO)CC2)n(C)c2cc(Br)c(OC)cc12	LASV entry inh inconclusive, HCV inh 2.82µM, MARV entry inh 8.2µM! | HCV confirm 9.95µM | HCV cytotox inactive
O=C(Nc1c(C(=O)Nc2ccc(F)cc2)oc2ccccc12)c1cc2ccccc2o1	none (no result: HCV inh)
CCN(CC)S(=O)(=O)c1cccc(C(=O)N/N=C/c2ccccc2OCC(=O)O)c1	none
CCCC(=O)NC(=S)Nc1ccc(N2CCN(C(=O)c3cccs3)CC2)cc1	LASV entry inh inconclusive, FMDV antiviral inconclusive, HCV inh 0.794µM, MARV entry inh inconclusive | HCV confirm inconclusive | HCV cytotox inactive
Cc1cccc2c1N[C@H](/C=C/C(=O)OC(C)(C)C)C2	none (no result: LASV entry inh, FMDV antiviral, HCV inh, MARV entry inh)
CN(C)S(=O)(=O)N1CCC(Oc2cccc(C(=O)NC3CCCCCC3)c2)CC1	LASV entry inh inconclusive, FMDV antiviral inconclusive, HCV inh 2.82µM, MARV entry inh inconclusive, HCMV antiviral -89.7 | HCV confirm 4.45µM | HCV cytotox 7.91µM
COc1nc(Nc2nc3ccccc3c(=O)[nH]2)nc2ccc(C)cc12	HCV inh 3.16µM, HCMV antiviral -100.3 (no result: LASV entry inh, MARV entry inh) | HCV confirm 7.05µM | HCV cytotox inconclusive
COc1cc2c(cc1NC(=O)C(Cl)Cl)-c1ccc(NC(=O)C(Cl)Cl)cc1C2	LASV entry inh inconclusive, HCV inh inconclusive, MARV entry inh inconclusive, HCMV antiviral -67.8 | HCV confirm 17.7µM | HCV cytotox inconclusive
Cc1cc(NCc2ccccn2)n2nc(C)c(-c3ccc(Cl)cc3)c2n1	LASV entry inh inconclusive, HCV inh 4.47µM, MARV entry inh 10µM, HCMV antiviral -98.8 | HCV confirm 11.2µM | HCV cytotox inactive
COc1ccc(OC)c(NC(=O)c2nnn(Cc3ccccc3C)c2N)c1	HCV inh 7.08µM, MARV entry inh inconclusive | HCV confirm 22.3µM | HCV cytotox inactive
CCOc1ccc(CCNC(=O)c2cc3sccc3n2C)cc1OCC	FMDV antiviral inconclusive, HCV inh 6.31µM, MARV entry inh 7.08µM | HCV confirm 14.1µM | HCV cytotox inconclusive
NC(N)=N/N=C/c1ccc(OCc2ccc(Cl)cc2)cc1	LASV entry inh inconclusive, HCV inh inconclusive, MARV entry inh inconclusive
Cc1ccc2nc(Cl)c3cc(C(=O)N(CCN(C)C)Cc4ccco4)sc3c2c1	HCV inh inconclusive, MARV entry inh inconclusive, HCMV antiviral inconclusive
CCOC(=O)c1c(C)n(C)c2cc(Br)c(OC)cc12	HCV inh 7.94µM | HCV confirm 14.1µM | HCV cytotox inactive
CCN1CCN(c2ccc(NC(=O)c3cccc(OCc4ccccc4)c3)cc2)CC1	HCV inh 4.47µM, MARV entry inh inconclusive | HCV confirm 8.87µM | HCV cytotox inactive
Cc1cccc(C)c1N1C(=O)[C@@H]2[C@H](ON(c3ccccc3)[C@H]2c2ccncc2)C1=O	none (no result: LASV entry inh, FMDV antiviral, HCV inh, HCMV antiviral)
CC1CN(Cc2cccn2-c2cccnc2)Cc2cc(Cl)ccc2O1 (stereo not drawn)	none (no result: LASV entry inh, HCV inh, MARV entry inh, HCMV antiviral)
COc1cc(Nc2cc3[nH]c(-c4ccccc4)cc3cn2)cc(C(F)(F)F)c1	none (no result: LASV entry inh, FMDV antiviral, HCV inh, MARV entry inh)
Cc1ccc(CNc2nc(CN3CCNC(=O)C3)nc3ccccc23)o1	none (no result: LASV entry inh, HCV inh, MARV entry inh, HCMV antiviral)
COc1ccc(-c2ccc3oc(-c4ccc(OC)cc4)c(C#CCCO)c3c2)cc1	HCV inh 1.12µM (no result: LASV entry inh, MARV entry inh) | HCV confirm 2.23µM | HCV cytotox inactive
c1coc(CNc2nc3nonc3nc2NCc2ccco2)c1	FMDV antiviral inconclusive, HCV inh inconclusive, MARV entry inh inconclusive, HCMV antiviral -71.6 | HCV confirm 2.23µM | HCV cytotox inactive
Cc1cc2n(n1)CCCN2C(=O)Nc1ccccc1C(F)(F)F	none (no result: HCV inh, MARV entry inh)
COc1ccc(/C=N\NC(=O)c2ccccc2Br)cc1COc1c(F)c(F)cc(F)c1F	LASV entry inh inconclusive, HCV inh 5.01µM, MARV entry inh 6.31µM, HCMV antiviral -81.1 | HCV confirm 4.45µM | HCV cytotox 22.3µM
CCOC(=O)c1c(S(=O)(=O)NCC(=O)N(C)c2ccc(C)cc2)c(C)n(C)c1C	none (no result: HCV inh, MARV entry inh)
COc1ccc(CNC(=O)c2ccc3c(=O)n4c(nc3c2)CCCCC4)cc1OC	LASV entry inh inconclusive, FMDV antiviral inconclusive, HCV inh inconclusive, MARV entry inh inconclusive, HCMV antiviral -74.5 | HCV confirm 7.91µM | HCV cytotox inconclusive
O=C(CSc1nc2nn(-c3ccccc3)c(=O)c-2c2n1CCCCC2)Nc1ccccc1[N+](=O)[O-]	HCV inh inconclusive | HCV confirm 14.1µM | HCV cytotox inactive
COc1ccc(NS(=O)(=O)c2ccc3nc(COc4ccc5ccccc5c4)[nH]c3c2)cc1	LASV entry inh inconclusive, FMDV antiviral inconclusive, HCV inh 7.94µM, MARV entry inh inconclusive, HCMV antiviral inconclusive | HCV confirm 19.9µM | HCV cytotox inactive
CCc1nnc(NC(=O)c2cc(=O)c3cc(C)c(C)cc3o2)s1	none (no result: HCV inh)
Nc1ccccc1C#Cc1ccc([N+](=O)[O-])cc1	LASV entry inh inconclusive, HCV inh inconclusive, MARV entry inh inconclusive | HCV confirm 1.77µM | HCV cytotox inactive
COc1ccc(CNC(=O)c2ccc3c(c2)N=C(C)c2c(C)ccc(C)c2S3)cc1	LASV entry inh inconclusive, FMDV antiviral inconclusive, MARV entry inh inconclusive (no result: HCV inh)

Bioassay records deposited in PubChem BioAssay by National Center for Advancing Translational Sciences (NCATS).
